The campaign covered roughly 300,000 compounds. About 1,100 (0.37%) were called active. The sample holds actives, similar compounds and a random draw of the others, so the mix is not that of the screen. Unmarked numbers belong to inactive results.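 Rule for the calls: active = inhibition past about -25% in most replicates, and total fluorescence under double the plate's negative control median (limit read from the data); inconclusive = replicates evenly split on the limit, or fluorescence at least double controls; inactive = too little inhibition in most replicates.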
biological target: Zinc finger protein mex-5 (Caenorhabditis elegans) (UniProt Q9XUB2); test: MEX-5 zinc finger RNA-binding disruptors – biochemical, C. elegans, fluorescence polarization, MLPCN library, primary screen (AID 1832); details: MEX-5/FITC-TCR2 RNA binding, at 10 µM, stronger effect = lower value;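 note: 0% = DMSO and -100% = 5 µM competing unlabeled TCR2 RNA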
Sequence (Q9XUB2 whole entry, looked up): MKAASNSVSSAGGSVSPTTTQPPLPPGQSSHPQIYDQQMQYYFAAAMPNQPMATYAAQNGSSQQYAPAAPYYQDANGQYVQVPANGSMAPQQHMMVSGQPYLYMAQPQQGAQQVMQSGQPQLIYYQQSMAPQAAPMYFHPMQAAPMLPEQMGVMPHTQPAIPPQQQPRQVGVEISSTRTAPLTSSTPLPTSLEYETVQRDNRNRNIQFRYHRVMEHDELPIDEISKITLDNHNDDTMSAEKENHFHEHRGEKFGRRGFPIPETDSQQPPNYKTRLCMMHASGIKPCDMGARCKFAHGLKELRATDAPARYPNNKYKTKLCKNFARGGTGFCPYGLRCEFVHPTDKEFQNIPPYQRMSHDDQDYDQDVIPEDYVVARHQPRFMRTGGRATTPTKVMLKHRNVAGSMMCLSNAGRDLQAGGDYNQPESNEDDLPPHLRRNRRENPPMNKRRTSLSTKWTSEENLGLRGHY

SMILES | activity score (negative = inhibition of binding)
CN(C)CC1CCCCC1OC(=O)c1ccc(Cl)c(Cl)c1 (stereo not given) | -0.533%
O=C1NC(=O)N(c2ccccc2)C(=O)/C1=C/c1ccc([N+](=O)[O-])s1 | -35.6% (active)
COc1ccc(CN2C(=O)NC(=O)/C(=C\c3ccc(OC)c(OC)c3OC)C2=O)cc1 | 7.01%
COc1cccc(-c2nc3ccc(N4CCN(C)CC4)cc3[nH]2)c1 | 2.54%
COc1ccc(N2C(=O)/C(=C/c3ccco3)C(=O)NC2=S)cc1 | -95.1% (active)
COc1ccc2[nH]c3c(c2c1)CCN[C@H]3C | 2.22%
O=Cc1cn(Cc2ccc(F)cc2Cl)c2ccccc12 | -1.5%
O=C1NC(=O)N(c2ccc(F)cc2)C(=O)/C1=C/c1ccc2c(c1)CCCN2Cc1ccccc1 | -7.18%
Cc1cc(/C=C2/C(=O)NC(=O)N(Cc3ccco3)C2=O)c(C)n1-c1ccc(C(=O)O)cc1 | -4.55%
Cc1cccc(N2C(=O)NC(=O)/C(=C\c3cnn(-c4ccccc4)c3)C2=O)c1 | 1.06%

Source: PubChem BioAssay AID1832 (Broad Institute, 2009)
